From PubChem BioAssay AID1851 (National Center for Advancing Translational Sciences (NCATS), 2009)
Several values for one entry are separate records, joined by “and”; a condition that tells them apart may be missing. Identical values can stand only once. In all, about 16,000 compounds went through this assay and about 5,800 (36%) were called active. Not shown: some 23% with an inconclusive outcome. The list shows a part of the results. Unmarked numbers belong to inactive results. Calls come from the whole dose curve; as a rule, active = well fitted curve in the direction sought with a large enough effect; inconclusive = small, poorly fitted or top-dose-only effect, or effect the other way; inactive = no such curve, though single readings can be large or run the other way.

Each compound was assayed against Cytochrome P450 2C19 (Homo sapiens) (UniProt P33261) (assay: Cytochrome panel assay with activity outcomes). Conditions: recombinant CYP, pro-luciferin dealkylation, luminescence, p450-cyp2c19; series mostly up to 57.1 µM; activity, negative = inhibition: at the top concentration.
Sequence of Cytochrome P450 2C19 (Homo sapiens) (P33261 whole entry, looked up): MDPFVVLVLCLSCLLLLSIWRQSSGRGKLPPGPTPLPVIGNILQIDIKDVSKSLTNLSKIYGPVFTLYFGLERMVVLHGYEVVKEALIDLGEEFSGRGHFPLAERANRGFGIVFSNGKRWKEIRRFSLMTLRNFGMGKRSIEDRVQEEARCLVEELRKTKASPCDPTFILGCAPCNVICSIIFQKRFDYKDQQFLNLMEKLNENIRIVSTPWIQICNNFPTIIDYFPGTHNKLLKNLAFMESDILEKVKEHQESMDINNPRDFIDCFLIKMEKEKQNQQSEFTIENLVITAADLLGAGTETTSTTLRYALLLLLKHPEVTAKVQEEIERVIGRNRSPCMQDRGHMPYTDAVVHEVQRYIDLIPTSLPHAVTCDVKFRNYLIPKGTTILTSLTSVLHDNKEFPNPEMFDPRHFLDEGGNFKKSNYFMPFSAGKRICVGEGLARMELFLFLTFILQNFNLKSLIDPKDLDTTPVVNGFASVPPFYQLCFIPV
% is set by controls: 0 for no effect and ±100 for the full control effect.

| Structure (SMILES) | activity, negative = inhibition | AC50 |
| --- | --- | --- |
| O=C(NC(=S)NNC(=O)c1cccs1)c1ccco1 | -21.9% | – |
| CC1(C)CCCN(C(=O)N2c3ccccc3Sc3ccccc32)C1 | – | 0.562 µM (active) |
| O=C(c1cccc(F)c1)N1CCC2(CC1)CN(c1cccc(-c3ccccc3)c1)C2 | 1.93% | – |
| Cc1sc(NC(=O)c2ccco2)c(C(c2cccnc2)N2CCCC2)c1C (centres undefined) | – | 11.2 µM (active) |
| C=C(CC)C(=O)c1ccc(OCC(=O)O)c(Cl)c1Cl | -9.62% [at 25.6 µM] | – |
| CCCCCOc1ccc(OC(=O)c2ccncc2)cc1 | – | 3.16 µM (active) |
| O=C(c1cccc(F)c1)N1CCC2(CC1)CCN(c1ccncc1)CC2 | -19% | – |
| Cc1cc(C)nc(SCC(=O)N/N=C\c2sccc2C)n1 | – | 5.01 µM (active) |
| COc1cccc(-c2cncnc2NCc2ccccc2OC)c1 | – | 2 µM (active) |
| Nc1cccc(OCc2nc(N)nc(N)c2-c2ccc(Cl)cc2)c1 | -6.77% [at 11.4 µM] | – |
| Cc1cccc(NC(=O)Cn2cccc2)c1 | – | 15.8 µM (active) |
| O=C(c1ccncc1)N1CCC[C@@]2(CCN(c3ccccn3)C2)C1 | – | 6.31 µM (active) |
| Cn1c(=O)c(-c2ccc(F)c(F)c2)nc2cncnc21 | -43.5% | – |
| COc1ccc(C(=O)N2CCC3(CCN(Cc4ccncc4)CC3)CC2)cc1 | -24.1% | – |
| O=C=Nc1ccc(Cc2ccc(N=C=O)cc2)cc1 (tested in a mixture with another compound) | -1.1% [at 11.4 µM] | – |
| Clc1ccccc1-c1cc(NCc2cccnc2)ncn1 | -38% | – |
| CCC(=O)c1ccc(OCC(O)CN(CCc2ccccc2)Cc2ccccc2)cc1 (centres undefined) | – | 1.12 µM (active) |
| BrC(c1cccc2ccccc12)c1cccc2ccccc12 | – | 1.26 µM (active) |
| O=C1OC2CC3CC1CC(O)(C3)C2 (centres undefined) | -19.6% | – |
| Cc1ccc(NC(=O)CCc2ccc(S(=O)(=O)NC3CCCCC3)cc2)cc1 | – | 15.8 µM (active) |
| CCc1cc2c(Sc3nc4ccccc4s3)ncnc2s1 | – | 2.51 µM (active) |
| COc1ccc(NC(=O)N2CCC3(CC2)CCN(C(=O)c2cnccn2)CC3)cc1 | – | 25.1 µM (active) |
| CCOc1cc(S(=O)(=O)N(Cc2ccccc2)Cc2ccccc2)c(OCC)cc1-n1cnnn1 | – | 11.2 µM (active) |
| CCOC(=O)N1CCN(CC(=O)c2ccc3c(c2)CCN3)CC1 | – | 14.1 µM (active) |

| Structure (SMILES) | activity, negative = inhibition | AC50 |
| --- | --- | --- |
| Cc1ccc2[nH]c(=O)c(NC(N)=S)nc2c1 | – | 20 µM (active) |
| O=C(NCc1ccccc1)C(c1ccncc1)N(C(=O)c1csnn1)C1CC1 (centres undefined) | – | 8.91 µM (active) |
| c1cc2c(cc1C(N1CCNCC1)N1CCNCC1)OCO2 | 14.2% [at 11.4 µM] | – |
| CN(Cc1n[nH]c(=S)n1C)S(=O)(=O)c1ccccc1 | -24.8% | – |
| S=C(NCc1ccco1)N1CCN(C(c2ccccc2)c2ccccc2)CC1 | – | 7.08 µM (active) |
| COc1ccc(CNc2ncnc3ccc(-c4ccccc4C#N)cc23)c(OC)c1 | -22% | – |
| O=C(O)[C@@H](O)c1ccc(F)cc1 | 10.1% [at 11.4 µM] | – |
| O=C(OCc1nnc(-c2ccccc2)o1)c1ccc2c(c1)OCCO2 | – | 8.91 µM (active) |
| Cc1c(-c2ccccc2)oc2c(C(=O)OCCN3CCCCC3)cccc2c1=O | 16.9% [at 25.6 µM] | – |
| CC(NC(=O)c1ccc(N2CCCC2=O)cc1)c1ccccc1 (centres undefined) | 0.679% | – |
| CS(=O)(=O)N1CCC2(CCN(C(=O)Nc3cccc(F)c3)CC2)CC1 | 28.3% | – |
| O=C(NCCN1CCCCC1)c1ccc(I)cc1 | -38.6% | – |
| O=C(COc1ccc(/C=N/NC(=O)c2ccccc2)cc1)Nc1ccc([N+](=O)[O-])cc1 | 47% | – |
| CCCC/C=C/C(NC(=O)c1ccco1)c1ccccc1 (centres undefined) | – | 15.8 µM (active) |
| CCCn1c(N)[n+](CC(=O)c2ccco2)c2ccccc21 | -19% | – |
| CSCC[C@@H]1NC(=O)C/C=C\[C@@H](C)COC(=O)[C@H](C)COC1=O | -10.8% [at 11.4 µM] | – |
| COc1cc(OC)c(C(=O)CCCCN2CCC3(CC2)NC(=O)NC3=O)cc1NS(=O)(=O)c1ccc(C(F)(F)F)cc1 | 25.1% | – |
| O=C(c1cccc(F)c1)N1CCC2(CCCN(c3cccc(-c4ccccc4)c3)C2)CC1 | – | 7.94 µM (active) |
| COc1ccc(NC(=O)CCNS(=O)(=O)c2ccc3c(c2)CCC(=O)N3)cc1 | -14.5% | – |
| CCCCCCCCCCCCCCC[C@H](O)[C@H](N)CO | -7.82% | – |
| COC(=O)N1CCC[C@@]2(CCN(c3ccncc3)C2)C1 | 15.9% | – |
| Cc1ccc(C(C(=O)NC2CCCCC2)N(CC2CCCO2)C(=O)CNC(=O)c2cccs2)cc1 (centres undefined) | – | 10 µM (active) |
| C/C(=N/NS(=O)(=O)c1ccc(C)cc1)c1cccc(NC(=O)c2cccc(Cl)c2)c1 | – | 2 µM (active) |
| O=C(C1CCN(S(=O)(=O)c2cccc3nsnc23)CC1)N1CCCc2ccccc21 | – | 2 µM (active) |
